# From PubChem BioAssay
# Rows were chosen to be rich in hits. Some 1.4% of all compounds tested hit in one or more screens of this group.
# BCLXL inh = inhibitors of human Bcl-xL, primary screen, biochemical, fluorescence polarization, HTS. Bcl-2-like protein 1 (Homo sapiens), Q07817. GST-Bcl-xL / FITC-Bim BH3 peptide fluorescence polarization. inhibition, % at 10.9 µM. hit rate 0.7% among 320,000. AID 2129, 2009;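 active = inhibition above the mean of all tested compounds plus 3 SD, cutoff set per campaign, cut at about 30% in these data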;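 also: 0% = DMSO wells and 100% = unlabeled Bim-BH3 peptide competitor; inhibitors lower millipolarization by displacing the labeled peptide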
# Target sequence (Q07817 whole entry, looked up): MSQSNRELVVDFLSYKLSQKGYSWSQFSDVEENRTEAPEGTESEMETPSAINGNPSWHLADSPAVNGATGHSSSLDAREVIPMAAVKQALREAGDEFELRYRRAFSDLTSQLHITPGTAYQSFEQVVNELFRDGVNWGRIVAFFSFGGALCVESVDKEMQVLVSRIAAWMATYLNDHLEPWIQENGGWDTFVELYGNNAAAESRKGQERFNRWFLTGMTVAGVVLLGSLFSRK
# MEX-5 binding = MEX-5 zinc finger RNA-binding disruptors – biochemical, C. elegans, fluorescence polarization, MLPCN library, primary screen; MEX-5/FITC-TCR2 RNA binding; stronger effect = lower value; hit rate 0.38% among 300,000; activity score (negative = inhibition of binding), % at 10 µM;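 active = inhibition past about -25% in most replicates, and total fluorescence under double the plate's negative control median, limit read from the data; inconclusive = replicates evenly split on the limit, or fluorescence at least double controls; inactive = too little inhibition in most replicates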;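 also: 0% = DMSO and -100% = 5 µM competing unlabeled TCR2 RNA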
# MCL1-BIM inh = inhibitors of MCL1 binding to BIM-BH3, primary screen, biochemical, fluorescence polarization | Induced myeloid leukemia cell differentiation protein Mcl-1 (Homo sapiens), Q07820 | GST-MCL1 / FITC-Bim-BH3 fluorescence polarization | inhibition, % at 10.9 µM | hit rate 0.68% among 320,000 | AID 2057, 2009;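 active = inhibition above the mean inhibition of all tested compounds plus 3 SD, set per campaign, cut at about 40% in these data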;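 also: 0% = DMSO wells and 100% = unlabeled Bim-BH3 peptide control; higher means more loss of mP so more displacement of Bim peptide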
# Target sequence (Q07820 whole entry, looked up): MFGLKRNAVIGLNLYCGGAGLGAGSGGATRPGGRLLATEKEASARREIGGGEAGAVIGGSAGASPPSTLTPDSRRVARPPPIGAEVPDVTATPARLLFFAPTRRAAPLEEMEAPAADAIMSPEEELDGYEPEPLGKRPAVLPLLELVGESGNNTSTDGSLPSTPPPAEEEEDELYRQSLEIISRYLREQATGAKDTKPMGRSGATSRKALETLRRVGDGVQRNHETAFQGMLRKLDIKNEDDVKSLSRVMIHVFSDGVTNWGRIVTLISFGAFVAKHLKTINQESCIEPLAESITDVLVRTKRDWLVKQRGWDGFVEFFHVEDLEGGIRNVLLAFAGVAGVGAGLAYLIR
# eLon inh = inhibitors of E. coli Lon protease, primary screen, biochemical, fluorescence polarization. P0A9M0. purified E. coli Lon protease. inhibition, % at 7.94 µM. hit rate 0.42% among 360,000. AID 602123, 2011; in the data active = inhibition above about 13%, passing the limit was not always enough;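 also: 0% = enzyme with probe and DMSO and 100% = no enzyme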
# EBV gp42 block = Epstein-Barr virus gp42 inhibitors, primary screen, biochemical, uHTS, fluorescence polarization; Glycoprotein 42 (Epstein-Barr virus (strain AG876)), Q1HVG2; Fluorescence polarization binding assay, mP read-out; inhibition, % (tested at 21.74 µM); hit rate 0.42% among 220,000; in the data active = inhibition above about 50%
# GLD-1 TGE inh = GLD-1/TGE RNA complex disruptors, primary screen, biochemical, fluorescence polarization. AID 2280, 2010. purified GLD-1 + fluorescein TGE RNA. hit rate 0.44% among 320,000. Female germline-specific tumor suppressor gld-1 (Caenorhabditis elegans), Q17339. inhibition, % at 5.96 µM;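 active = percent inhibition above a per-plate cutoff, the plate mean of test compounds plus 3 SD, cut at about 30% in these data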;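 also: 0% = DMSO wells with GLD-1 and probe and 100% = wells lacking GLD-1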
# Starred values were filed as active, the others as inactive; ? = inconclusive; . = no result shown.
SMILES,BCLXL inh,MEX-5 binding,MCL1-BIM inh,eLon inh,EBV gp42 block,GLD-1 TGE inh
Cc1ccc(NC(=O)CN2C(=O)NC3(CCCCCCC3)C2=O)cc1C,-3,.,-4,-8,.,1
CNS(=O)(=O)c1cc2c3c(cccc3c1)C(=O)NC2=O,32*,1,21,-4,8,2
COC(=O)C1=C(C)N(C)C(=S)NC1c1c(OC)ccc2ccccc12 (stereo not given),6,-3,11,5,-9,-4
COc1cc(/C=C(/C#N)c2nc(-c3cc4ccccc4oc3=O)cs2)cc([N+](=O)[O-])c1O,.,.,.,.,64*,.
COc1ccc(-c2nc3n(c2C)Cc2ccccc2-3)cc1,46*,-2,41*,7,5,4
CCOc1cc(/C=N/n2c(COc3ccccc3)n[nH]c2=S)ccc1O,-8,1,-19,-8,.,-16
O=C1NC(=Nc2ccccc2Cl)S/C1=C\c1cc([N+](=O)[O-])ccc1O,-42,-40*,-89,-309,.,-36
Cc1cccn2c(=O)c3cc(C(=O)NCCCn4ccnc4)n(C)c3nc12,44*,-20,47*,2,39,5
O=C(N=c1ccn(-c2nc3ccccc3nc2NS(=O)(=O)c2ccccc2)cc1)c1cccs1,17,-17,17,6,-35,15
N=C1/C(=C\c2ccc(SCc3ccccc3)o2)C(=O)N=C2SC(CC(=O)N3CCOCC3)=NN12,-12,-30*,-12,-52,-30,-20
Oc1cccc(Nc2c3ccccc3nc3ccccc23)c1,13,-1,15,16,.,11
Clc1ccc2c(c1)C1OCCC1C(c1ccco1)N2 (stereo not given),32*,-3,31,-1,-17,27
COC(=O)c1cc(S(=O)(=O)NCc2ccc3c(c2)OCO3)cn1C,9,-9,5,8,.,9
COc1cccc2cc(CC(=O)c3ccc(C)cc3C)c(=O)oc12,0,3,3,-6,.,-2
CCn1c(SCc2nc3sc(C(=O)O)c(C)c3c(=O)[nH]2)nc2ccccc21,24,-43*,28,-42,19,0
CCOC(=O)N1CCC2(CC1)C(C#N)=C(N)Oc1c2c(C)nn1-c1cccc(Cl)c1,-3,-16,1,-3,52*,-1
Cc1nnc(NC(=O)CSc2ncc(-c3ccccc3)[nH]2)s1,2,-7,0,-3,3,4
O=[N+]([O-])c1cccc(/C=C/c2nc(C=Nc3ccccc3)c(O)o2)c1,-31,-43*,-51,-9,-3,-14
COc1ccc(C(=O)C(C)[n+]2ccc(C)c3ccccc32)cc1[N+](=O)[O-] (stereo not given),34*,2,39,-44,.,-44
COc1ccccc1-c1cc(C(=O)O)c2c(=O)n(C)c(=O)n(Cc3ccccc3)c2n1,-2,-3,2,-14,.,4
CN1C=C/C(=C\c2cc[n+](C)c3ccccc23)c2ccccc21,.,-67*,.,7,-11,.
C[C@H](NC(=O)c1ccco1)C(=O)Nc1ccc(C#N)cc1,-4,2,-1,-7,.,3
CC1=C(C(=O)N(C(C)C)C(C)C)CC(CC(=O)NC2CC2)C(=O)N1CCC1=CCCCC1 (stereo not given),.,.,.,2,.,.
CCOC(=O)c1c(C)[nH]c(O)c1C=Nc1ccc(Cl)cc1,7,-6,-5,-86,-18,5
Cc1ccc(C(C(=O)Nc2ccc3c(c2)OCO3)N(C)C(=O)/C=C\c2ccc3c(c2)OCO3)cc1 (stereo not given),3,1,-1,-2,14,-2
SMILES,BCLXL inh,MEX-5 binding,MCL1-BIM inh,eLon inh,EBV gp42 block,GLD-1 TGE inh
COc1cccc(CNC(=O)C(=O)N2CCC3(CC2)OCCN3S(=O)(=O)c2ccc(C)cc2)c1,5,1,11,4,.,-2
CC(=O)N1CCc2c(sc(NC(=O)C3CCCCC3)c2C(N)=O)C1,13,-27*,15,6,.,57*
Cc1c(N=C2N=C(NC(=O)c3cccs3)c3ccccc32)c(=O)n(-c2ccccc2)n1C,-30,-16,-38,-13,125*,-24
COc1cc(C2c3sc(=O)[nH]c3SC3C(=O)N(c4ccc(Br)cc4)C(=O)C32)ccc1O (stereo not given),16,-1,14,-6,-12,12
Cc1cc(C(=O)O)ccc1-c1ccc(/C=C2\NC(=O)N(Cc3ccccc3Cl)C2=O)o1,8,-11,29,-11,-34,-4
O=C(NCc1cccc(C(F)(F)F)c1)c1cccc2c1C(=O)c1ccc(N3CCC(Cc4ccccc4)CC3)cc1S2(=O)=O,.,.,.,-132,.,128*
CCOC(=O)/C(C#N)=C\c1ccc(N2CCN(C/C=C/c3ccccc3)CC2)cc1,-30,?,-59,-97,131*,-25
COCCn1c(=N)c(S(=O)(=O)c2ccc(Br)cc2)cc2c(=O)n3ccccc3nc21,12,-45*,7,-9,.,1
C=CC1=C(C(=O)O)N2C(=O)[C@@H](NC(=O)/C(=N\O)c3csc(N)n3)[C@H]2SC1 (stereo in doubt),7,-26*,24,-1,.,11
CC(=O)N1CCN(c2ccc(NC(=O)c3ccccc3Cl)cc2)CC1,3,-1,0,-11,.,5
COc1ccccc1NC(=O)/C(C#N)=C/c1cc([N+](=O)[O-])ccc1N1CCCC1,-20,-83*,-45,-53,161*,-20
CCCCSCCCNC(=O)CS(=O)Cc1nc(-c2cccc(C)c2)oc1C (stereo not given),45*,0,4,0,-15,4
O=C(NC1CCCCC1)c1cccc2c1C(=O)c1ccc(N3CCCC3)cc1S2(=O)=O,.,.,.,-30,.,32*
Cc1ccc(C(=O)Nc2ccc(Cl)cc2C)c(Cl)c1,0,2,7,6,9,-3
CN1CC(c2ccccc2)Oc2ccccc2C1=S (stereo not given),6,-1,3,-3,.,-2
CCCOC(=O)c1ccc(-c2ccc(C=O)o2)cc1,-1,-2,8,5,-7,6
Cc1ccc(S(=O)(=O)Oc2ccccc2-c2ccccc2)cc1,.,.,.,6,.,.
COc1cc(OC)c(NC(=O)Cc2cccs2)cc1Cl,0,2,1,10,.,-1
O=C1NC(=Nc2ccccc2)/C(=C/c2ccco2)S1,42*,-3,47*,5,-8,-36
CCN(CC)CCCOc1ccc(Cl)c(Cl)c1,36*,-2,32,-10,27,-1
CCCCN1C=CC(=C2C(=O)c3ccccc3C2=O)C=C1,1,-38*,-2,-3,-2,7
Cc1cc(N2CCN(C(=O)c3ccco3)CC2)c2ccccc2n1,-1,0,3,-7,-8,4
CCC(C)[C@H]1COCCS(=O)(=O)N1Cc1ccc(Cl)cc1Cl (stereo not given in full),10,0,15,-6,.,-5
